# Only some compounds are listed: those with a hit (about 2.2% of all), similar ones and a draw of the others.
# MEKK2 WT-MEK5 = modulators of MEK5 binding to wildtype MEKK2, primary screen, biochemical, multiplex bead flow cytometry, Alexa488-MEK5; Mitogen-activated protein kinase kinase kinase 2 (Homo sapiens), Q9Y2U5; Alexa488-MEK5 binding to MEKK2 WT; actives lie on both sides; binding response (% of control), % at 10 µM; 290,000 compounds, 1.1% hits; AID 1531, 2009; in the data active = binding response below about 67% or above about 130%
# VLA-4 inh = inhibition in human VLA-4 binding assay, primary screen, VLA-4 allosteric modulator project, MLPCN library, flow cytometry, VLA-4 expressing cells; ligand binding flow cytometry; AID 2557, 2010; Integrin alpha-4 (Homo sapiens), P13612; 330,000 compounds, 0.2% hits; inhibition, % (about 7 µM as worked out from the volumes in the protocol); in the data active = inhibition above about 50%
# Target sequence (P13612 whole entry, looked up): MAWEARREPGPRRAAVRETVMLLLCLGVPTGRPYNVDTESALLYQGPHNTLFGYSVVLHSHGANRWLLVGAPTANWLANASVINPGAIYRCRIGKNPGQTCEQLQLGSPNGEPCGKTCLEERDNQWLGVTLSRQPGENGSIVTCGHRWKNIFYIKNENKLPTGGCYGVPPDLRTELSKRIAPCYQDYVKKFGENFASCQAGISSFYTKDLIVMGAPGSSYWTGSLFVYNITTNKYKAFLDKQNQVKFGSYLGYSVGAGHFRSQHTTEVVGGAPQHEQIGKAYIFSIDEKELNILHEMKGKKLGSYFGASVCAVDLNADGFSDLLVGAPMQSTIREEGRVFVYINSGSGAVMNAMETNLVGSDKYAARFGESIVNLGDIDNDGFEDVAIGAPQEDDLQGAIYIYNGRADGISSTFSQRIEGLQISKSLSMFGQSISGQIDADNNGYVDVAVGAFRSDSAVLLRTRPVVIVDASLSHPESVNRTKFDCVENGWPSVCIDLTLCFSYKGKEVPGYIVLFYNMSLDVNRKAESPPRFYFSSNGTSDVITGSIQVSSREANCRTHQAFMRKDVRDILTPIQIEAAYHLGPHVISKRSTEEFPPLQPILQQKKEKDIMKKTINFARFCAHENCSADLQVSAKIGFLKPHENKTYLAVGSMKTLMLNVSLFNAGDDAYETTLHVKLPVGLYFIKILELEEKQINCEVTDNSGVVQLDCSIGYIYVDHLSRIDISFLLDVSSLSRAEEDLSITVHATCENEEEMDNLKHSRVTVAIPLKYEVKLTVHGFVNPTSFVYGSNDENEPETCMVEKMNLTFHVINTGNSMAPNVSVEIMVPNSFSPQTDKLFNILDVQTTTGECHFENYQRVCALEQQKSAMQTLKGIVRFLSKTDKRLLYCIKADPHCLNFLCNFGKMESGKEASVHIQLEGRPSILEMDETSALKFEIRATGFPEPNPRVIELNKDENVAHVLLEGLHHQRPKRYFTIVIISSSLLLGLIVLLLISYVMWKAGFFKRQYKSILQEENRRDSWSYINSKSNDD
# MEKK2mut PB1 HTS = MEK5 binding signal on mutant MEKK2 PB1, primary screen, biochemical, multiplex bead flow cytometry, Alexa488-MEK5. Alexa488-MEK5 binding to MEKK2 mutant. percent response, % at 10 µM. 290,000 compounds, 0.35% hits; in the data active = percent response above about 24%, passing the limit was not always enough
# MEKK3 PB1 HTS = modulators of MEKK3-MEK5 PB1 binding, primary screen, biochemical, wildtype MEKK3, multiplex bead flow cytometry, Alexa488-MEK5; 290,000 compounds, 1.4% hits; AID 1529, 2009; bead-based flow cytometry, Alexa488-MEK5 binding to MEKK3; actives lie on both sides; 0 = blocked by unlabeled MEK5, 100 = vehicle; binding response (% of control), % at 10 µM; Mitogen-activated protein kinase kinase kinase 3 (Homo sapiens), Q99759;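 active = binding response more than 3 SD above or below the average of its plate-row segment, actives on both sides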;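 also: Alexa488 bead fluorescence after subtracting the streptavidin-only scavenger bead signal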
# MEKK2wt confirm = modulators of MEK5 binding to wildtype MEKK2, confirmation, biochemical, single concentration, multiplex bead flow cytometry | shares compounds with MEKK3 PB1 HTS | Alexa488-MEK5 binding to MEKK2 WT; actives lie on both sides | binding response (% of control), % at 10 µM | 5,900 compounds, 2.4% hits; in the data active = binding response below about 16% or above about 210%; inactive = in between
# MEKK2mut-MEK5 = mutant MEKK2 PB1-MEK5 binding signal retest – biochemical, single concentration, multiplex bead flow cytometry, confirmation. shares compounds with MEKK3 PB1 HTS. Alexa488-MEK5 binding to MEKK2 mutant. percent response, % at 10 µM. 5,900 compounds, 2% hits. AID 1893, 2009; in the data active = percent response mostly above about 71%, no sharp cut-off; inactive = mostly below about 38%;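 also: higher means compound restores mutant binding toward wildtype level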
# MEKK3 confirm = MEKK3 wild-type PB1 binding to MEK5, inhibitors, confirmation, biochemical, bead multiplex flow cytometry, single concentration, wildtype; Alexa488-MEK5 binding to MEKK3; active compounds read low; binding response (% of control), % at 10 µM; 5,900 compounds, 1.8% hits; shares compounds with MEKK3 PB1 HTS; AID 1894, 2009;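 active = binding response below 72% of control, or above a set upper limit, though filed actives all read lower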;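 also: 100% = DMSO only wells and 0% = binding blocked by excess unlabeled MEK5; lower values mean stronger disruption of MEK5 binding to MEKK3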
# Active calls of the source: *; / = no result given; [ ] = dose if it differs, or a comment.
SMILES,MEKK2 WT-MEK5,VLA-4 inh,MEKK2mut PB1 HTS,MEKK3 PB1 HTS,MEKK2wt confirm,MEKK2mut-MEK5,MEKK3 confirm
COCCNC(=O)CN(c1cc(Cl)ccc1OC)S(=O)(=O)c1ccc(C)c([N+](=O)[O-])c1,104,-4,0,128*,12*[inhibitor],-29,71*
CC(C)(Oc1ccc(Cl)cc1)C(=O)NCC1CCCO1 (configuration not stated),/,7,/,/,/,/,/
COc1ccc(/C=C/C(=O)N2CCN(S(=O)(=O)c3ccccc3)CC2)cc1OC,89,0,-3,98,/,/,/
COC(=O)c1ccc2c(=O)n(-c3ccccc3)c(SCN3C(=O)c4ccccc4C3=O)nc2c1,98,6,1,74*[inhibitor],104,4,105
c1ccc2c(-c3cn4ccccc4n3)c[nH]c2c1,63*[inhibitor],-85,2,100,115,19,108
Cc1cc(C)cc(-n2ccnc2SCC(=O)O)c1,/,9,/,/,/,/,/
COc1ccc(S(=O)(=O)N2CCCCCC2)cc1NC(=O)c1c2c(nc3ccccc13)CCN(Cc1ccccc1)C2,107,-13,-1,105,/,/,/
Cc1ccc(NC(=O)C2CCN(S(=O)(=O)c3ccc(N4CCCC4=O)cc3)CC2)cc1Cl,102,4,7,106,/,/,/
CCCc1nc2ccccc2c(=O)n1CC(=O)c1ccc(F)cc1,104,-2,9,104,/,/,/
O=C(O)Cn1nc(-c2ccccc2)c2ccccc2c1=O,97,36,-1,100,/,/,/
Cc1cc(C(F)(F)F)nc(CCNC(=O)C2CCC(=O)N(Cc3cccc(F)c3)C2)n1 (configuration not stated),99,-20,0,102,/,/,/
CCn1cc(C(=O)N[C@@H](CCSC)C(=O)NCCOC)c(=O)c2cc3c(cc21)OCO3,103,8,1,101,/,/,/
O=CN1CCN(C(=O)COc2ccc(Cl)cc2Br)CC1,108,21,0,149*,98,-3,101
O=C(CNC(=O)c1ccc(-c2ccccc2)cc1)Nc1cccc(CO)c1,/,2,/,/,/,/,/
COc1ccccc1N1CCN(C(=O)CSc2ncnc3scc(-c4ccccc4)c23)CC1,104,-2,0,148*,103,5,105
O=C(NC1CCCC1)c1ccc(S(=O)(=O)N2CCOCC2)cc1,123,0,8,131*,152,33,106
O=C(Nc1ccc(Cc2ccc(NC(=O)C3CC3)c(O)c2)cc1O)C1CC1,119,5,6,127*,113,7,103
O=C1/C(=C\c2ccc(-c3ccccc3Cl)o2)SC(=S)N1CC1CCCO1 (configuration not stated),35*[inhibitor],-18,-28,60*[inhibitor],40,-24,82
COC(=O)c1ccc(/C=C/C(=O)OCC(=O)c2ccc[nH]2)cc1,/,3,/,/,/,/,/
O=C(NCc1cccs1)N[C@@H](Cc1ccccc1)C(=O)O,-2.0*[inhibitor],8,-26,1.0*[inhibitor],90,-3,86
CCOC(=O)c1sc(NC(=O)COC(=O)C(CCSC)NC(C)=O)nc1C (configuration not stated),78,7,-2,61*[inhibitor],98,-9,93
Cc1ccc(S(=O)(=O)N(C)CC(=O)Nc2nnc(CC(C)C)s2)cc1,102,10,-2,104,/,/,/
Cc1cccc(C)c1NC(=O)Cn1nnc(-c2ccc(CN3CCC(C)CC3)cc2)n1,137,-3,6,144*,99,4,98
O=C(Cc1nc2ccccc2[nH]1)c1ccc(Cl)cc1,99,-9,-2,104,/,/,/

# Screening results (PubChem)
